Screening data from PubChem.
The list is not random: actives were taken first. Their share in the collection is about 5.4%.
rCAG RNA binder = binds r(CAG) RNA repeats; r(CAG) RNA repeat, TO-PRO-1 dye displacement fluorescence; inhibition, % at 3 µM; 1.3% of 370,000 active; AID 651821;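 active = inhibition above the plate cutoff, the mean of all test compounds on that plate plus 3 SD, cut at about 35% in these data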;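 also: 0% = DMSO alone and 100% = 100 µM mitoxantrone as full dye displacement; higher means more dye released from RNA so lower well fluorescence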
A3A deaminase = blocks human APOBEC3A ssDNA deamination. P31941. recombinant A3A, FAM/TAMRA ssDNA deamination fluorescence. inhibition, % at 20 µM. 0.41% of 330,000 active. AID 493011;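 active = at least 40% inhibition at 20 µM here, with at most 30% in a related deaminase screen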;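 also: plate controls were A3A with DMSO for no effect and wells lacking A3A enzyme for full effect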
Target sequence (P31941 whole entry, looked up): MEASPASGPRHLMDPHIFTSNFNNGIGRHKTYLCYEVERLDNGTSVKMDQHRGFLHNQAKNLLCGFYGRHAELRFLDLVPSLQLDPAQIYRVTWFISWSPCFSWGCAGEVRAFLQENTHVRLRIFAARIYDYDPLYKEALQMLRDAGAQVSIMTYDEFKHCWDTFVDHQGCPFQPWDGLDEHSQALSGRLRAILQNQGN
ALR inh = inhibitors of human sulfhydryl oxidase ALR. P55789. purified ALR, DTT oxidation, H2O2 HRP-luminol luminescence. inhibition, % (no concentration beside the values). 3.8% of 290,000 active. AID 485317;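 active = mean replicate inhibition above about 79%, with every replicate also reaching it, limit read from the data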
Target sequence (P55789 whole entry, looked up): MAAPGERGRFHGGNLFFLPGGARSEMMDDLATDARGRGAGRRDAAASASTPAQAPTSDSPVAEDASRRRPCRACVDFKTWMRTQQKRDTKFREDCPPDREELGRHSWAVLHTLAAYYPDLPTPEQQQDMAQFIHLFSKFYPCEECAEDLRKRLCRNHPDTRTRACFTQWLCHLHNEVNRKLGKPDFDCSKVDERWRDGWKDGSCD
aDG glyco up = alpha-DG glycosylation activation; Pro5-aDG cells, alpha-DG glycosylation AlphaScreen (IIH6); 0% Pro5, 100% B10-LARGE cell signal; activation, % at 10 µM; 0.22% of 360,000 active; AID 624168;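 active = activation of at least 8% versus controls, or a plate z-score of at least 8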;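 also: Pro5 are CHO cells carrying HIG-tagged alpha-DG that lacks glycosylation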
APOBEC3G inh = inhibitors of human APOBEC3G DNA deaminase; Q9HC16; recombinant A3G, ssDNA deamination FAM/TAMRA fluorescence; inhibition, % at 20 µM; 0.28% of 330,000 active;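 active = inhibition of at least 40% at 20 µM, with no more than 30% in the related APOBEC3A deaminase screen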;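 also: plate controls were DMSO wells with A3G for no effect and wells lacking A3G enzyme for full effect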
PHOSPHO1 block = blocks human PHOSPHO1 phosphatase activity; recombinant PHOSPHO1, absorbance phosphatase assay; inhibition, % at 13.3 µM; 1.1% of 290,000 active; AID 1565; in the data active = inhibition above about 60%
Numbers without * were called inactive; / = no result given.

SMILES | rCAG RNA binder | A3A deaminase | ALR inh | aDG glyco up | APOBEC3G inh | PHOSPHO1 block
Cc1ccccc1NC(=O)OC1CCC12CCC(c1ccccc1)CC2 (centres undefined) | 2.1 | / | / | / | / | /
Cc1c(N=Nc2ccc(O)cc2)c(=O)n(-c2ccccc2)n1C | 0.9 | 1.5 | 1.2 | -0.3 | -4.7 | 12.7
Cc1cc(N2CCN(C(=O)Oc3ccc(-c4ccccc4)cc3)CC2)c2ccccc2n1 | 8.0 | / | / | / | / | /
Cc1[nH]c(-c2ccco2)nc1C(=O)O | -1.2 | -2.8 | -9.6 | -0.2 | -8.4 | 44.4
COc1cccc(/C=N/N2C(=O)CSC2=S)c1O | 15.5 | -2.8 | 97.8* | -0.1 | -1.5 | -7.4
Nc1ccc(N=Nc2ccccc2O)c(N)c1 | 9.1 | -0.4 | 83.4* | -0.5 | -1.8 | /
COc1ccccc1C(=O)Nc1ccnn1C1CCN(C/C=C/c2ccccc2)CC1 | -9.0 | -5.1 | -3.4 | 0.7 | -7.2 | 27.6
O=C(CSc1ccccc1)N1CCCC(N2CCN(c3ccccc3)CC2)C1 (centres undefined) | -6.7 | -10.3 | 98.5* | -0.1 | -10.2 | 16.9
Cn1nnnc1SCc1csc(Nc2ccccc2)n1 | 2.2 | -3.6 | 90.2* | 0.2 | -4.2 | 94.9*
O=C(NCc1ccccc1)N1CCC(c2nc3ccc(Cl)cc3[nH]2)CC1 | 3.4 | / | / | / | / | /
COCCCNC(=O)CSc1nc2c(sc(=S)n2-c2cc(Cl)ccc2OC)c(=O)[nH]1 | 21.3 | -3.6 | -17.9 | 0.0 | -9.0 | 32.6
N#Cc1cc2c(nc1SCc1nc3ccccc3[nH]1)CCC2 | / | 1.3 | 12.2 | / | -3.1 | 74.0*
COCC(=O)Nc1ccc(N2CCN(c3ccccc3)CC2)c(F)c1 | -6.4 | 2.7 | -6.1 | 0.1 | -1.6 | 38.1
CCCCC(=O)Nc1ccc(C(=O)N(CC)c2ccccc2C)cc1 | -9.1 | -0.8 | -10.1 | 0.0 | -6.3 | 65.8*
COC(=O)[C@]12C[C@H](CC(=O)NCC3CCCCC3)C(=O)N(Cc3ccco3)C1=C[C@H](COCc1ccccc1)O[C@@H]2C | 6.3 | / | / | / | / | /
Cc1cccc(Nc2ncnc3nc[nH]c23)c1 | 1.9 | -1.6 | 94.7* | 0.8 | 3.2 | -14.4
C/C(=N\NC(=O)Cc1c(C)[nH][nH]c1=O)c1ccc(Cl)c(Cl)c1 | -2.2 | 5.7 | 17.5 | -0.1 | 0.1 | 24.4
Cc1ccc(-n2c(-c3cnccn3)n[nH]c2=S)cc1 | 1.4 | -6.8 | 88.2* | -0.3 | 26.9 | 21.3
COc1cc(/C=N/NC2=NCCCCC2)ccc1O | -0.7 | 0.2 | 95.0* | 0.3 | -0.8 | 3.6
Cc1cc(=O)oc2c3c4c(cc12)OCCN4CCC3 | -1.9 | -2.7 | 96.7* | -0.3 | -2.8 | -18.9
CC(Sc1nc(N)cc(=O)[nH]1)C(=O)Nc1cccc(Cl)c1 (centres undefined) | 7.1 | -2.9 | -8.2 | -0.1 | -4.1 | -12.3
Cc1cc(=O)[nH]c(SCC(=O)Nc2nc3c(s2)CCCC3)n1 | 4.2 | 8.0 | 98.9* | -0.1 | 4.7 | 27.6
CCc1noc(C)c1C(=O)N1CCCC(Nc2cccc(F)c2)C1 (centres undefined) | 0.8 | / | / | -0.1 | / | /
COC(=O)[C@]12C[C@H](CC(=O)NCCCCc3ccccc3)C(=O)N(CCc3ccc(OC)c(OC)c3)C1=C[C@H](C(C)(C)C)O[C@@H]2C | 4.0 | / | / | / | / | /
O=C(Nc1ccc(OC(F)(F)F)cc1)Nc1c(-c2ccc(F)cc2)nc2ncccn12 | 7.9 | / | / | / | / | /
SMILES | rCAG RNA binder | A3A deaminase | ALR inh | aDG glyco up | APOBEC3G inh | PHOSPHO1 block
C=CCN(C(=O)[C@@H](C)[C@@H](O)c1ccc2ccccc2c1)c1ccccc1 | 0.6 | / | / | / | / | /
CCOC(=O)CC[C@@]1(C(=O)OCC)C[C@@H](CC(=O)NCCCN2CCCC2=O)C(=O)N2CCCC=C21 | -0.3 | / | / | / | / | /
CC(=O)N1Cc2cc([N+](=O)[O-])ccc2Oc2ccccc21 | -0.9 | 1.3 | -23.7 | 0.1 | -1.3 | -11.1
CN(C)c1ccc(C(=O)NC2(N3CCC3=O)CCCC2)cc1 | -3.4 | -0.7 | 99.5* | -0.3 | -3.8 | -7.5
CC(C)CS(=O)(=O)C1=NSC2=NC(=O)/C(=C\c3ccc(OC(=O)c4ccco4)cc3)C(=N)N21 | 24.2 | -2.1 | 20.5 | -0.3 | -3.9 | 38.5
O=C1NCCCC2c3c(cc(Br)c(O)c3Br)OC12N1CCCCC1 (centres undefined) | 1.3 | -2.7 | 98.8* | 0.5 | 1.3 | 16.2
CCCCc1ccc(C2C(C#N)=C(N)SC(N)=C2C#N)s1 | / | -3.7 | 98.1* | / | 10.8 | -6.6
